Test [1] in a line: antimalarial activity against Dd2 strain (AID 2302;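 active means growth inhibition above 50% at the single 2 µM test dose, taken to imply half-maximal potency below 2 µM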;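 further: 0% = DMSO untreated growth and 100% = chloroquine plus artemisinin killed control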). The settings on record: P. falciparum Dd2 in RBCs, LDH growth readout, 72 h; at 2 µM; active compounds read high.
Test [2] in a line: human hepatoma cell viability loss – ATP luminescence, cytotoxicity control for P. falciparum antimalarial project, primary screen (AID 2303;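 active means inhibition above 50%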;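 further: 0% = DMSO wells and 100% = digitonin-killed cells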). The settings on record: HepG2 viability, 24-48 h, at 10 µM, active compounds read high.
The target of test [3] is L-lactate dehydrogenase (Plasmodium falciparum (isolate CDC / Honduras)) (UniProt Q27743). As to the kind of experiment: PfLDH activity inhibition – cell lysate, 3D7 strain, counter-screen for P. falciparum growth inhibition project (AID 2304).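 Further: 0% = vehicle and 100% = reference inhibitor.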 The conditions noted are these: P. falciparum 3D7 crude extract, LDH APAD/NBT absorbance; at 2 µM; active compounds read high. (In general: Counterscreens check selectivity or assay interference.)

The nature of test [4]: inhibition of 3D7 malaria parasite growth – strain 3D7 (AID 2306).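 Further: 0% = DMSO wells and 100% = chloroquine plus artemisinin control wells.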 The conditions noted are these: P. falciparum 3D7 erythrocytic growth, LDH absorbance, 72 h; at 2 µM; active compounds read high.
The target in test [5] is Calcium-dependent protein kinase 1 (Plasmodium falciparum (isolate 3D7)) (UniProt P62344). As to the kind of experiment: PfCDPK1 kinase inhibitors, biochemical, TCAMS library (AID 1159585; cut-off not given, nearly all actives have IC50 up to about 0.98 µM;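 further: inhibitors leave more ATP so luminescence rises with inhibition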). The conditions noted are these: recombinant PfCDPK1, Kinase-Glo ATP depletion luminescence. On the technique in general: Kinase-Glo reads ATP consumption through a luciferase reaction.
Test [6] has as its target Plasmodium falciparum protein kinase 6 (PK6, PF3D7_1337100) (UniProt Q8IDW1). The test can be described thus: PfPK6 kinase inhibitors, biochemical, TCAMS library (AID 1159586). The conditions noted are these: recombinant PfPK6, Kinase-Glo ATP depletion luminescence.
Test [7] has as its target Protein kinase 7 (PK7), Plasmodium falciparum 3D7 (PF3D7_0213400) (UniProt Q7YTF7). The test can be described thus: inhibition of Plasmodium PK7 catalytic activity – biochemical, TCAMS antimalarial set, Kinase-Glo luminescence (AID 1159587). The conditions noted are these: recombinant PfPK7, Kinase-Glo ATP depletion luminescence.
Test [8] concerns the target Calcium-dependent protein kinase 4 (Plasmodium falciparum (isolate 3D7)) (UniProt Q8IBS5). As to the kind of experiment: PfCDPK4 kinase inhibitors, biochemical, TCAMS library (AID 1159588; cut-off not given, nearly all actives have IC50 up to about 0.91 µM). The conditions noted are these: recombinant PfCDPK4, Kinase-Glo ATP depletion luminescence.

A number with no mark means an inactive call. For some of these results: Results with a measured potency or affinity are listed apart. Calls of active or inactive are those of the source. Unless noted, how the calls were made is not given here.

The text below walks through data of PubChem BioAssay.

Calcium-dependent protein kinase 4 (Plasmodium falciparum (isolate 3D7)), sequence (Q8IBS5 whole entry, looked up): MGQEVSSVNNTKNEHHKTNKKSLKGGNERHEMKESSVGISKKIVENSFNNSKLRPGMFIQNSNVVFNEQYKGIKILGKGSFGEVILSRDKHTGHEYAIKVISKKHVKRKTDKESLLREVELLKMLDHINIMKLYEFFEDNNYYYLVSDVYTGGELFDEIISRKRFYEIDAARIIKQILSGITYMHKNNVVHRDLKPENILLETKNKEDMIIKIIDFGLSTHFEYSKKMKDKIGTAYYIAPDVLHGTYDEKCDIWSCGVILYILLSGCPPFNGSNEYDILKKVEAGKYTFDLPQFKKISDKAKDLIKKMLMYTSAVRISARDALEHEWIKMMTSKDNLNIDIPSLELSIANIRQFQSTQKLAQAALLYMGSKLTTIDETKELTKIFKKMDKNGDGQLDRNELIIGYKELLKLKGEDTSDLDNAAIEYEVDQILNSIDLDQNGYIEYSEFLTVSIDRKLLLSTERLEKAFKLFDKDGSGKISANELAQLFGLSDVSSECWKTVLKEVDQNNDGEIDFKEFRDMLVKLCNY
Plasmodium falciparum protein kinase 6 (PK6, PF3D7_1337100), sequence (Q8IDW1 1-305): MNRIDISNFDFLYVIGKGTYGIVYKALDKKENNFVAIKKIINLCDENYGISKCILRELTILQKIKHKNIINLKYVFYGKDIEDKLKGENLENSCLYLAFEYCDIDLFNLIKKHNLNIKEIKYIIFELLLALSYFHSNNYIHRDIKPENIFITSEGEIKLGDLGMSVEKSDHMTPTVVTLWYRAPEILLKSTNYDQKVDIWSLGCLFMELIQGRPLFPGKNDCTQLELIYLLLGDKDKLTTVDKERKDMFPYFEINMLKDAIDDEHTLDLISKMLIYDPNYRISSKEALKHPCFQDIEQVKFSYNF
Calcium-dependent protein kinase 1 (Plasmodium falciparum (isolate 3D7)), sequence (P62344 whole entry, looked up): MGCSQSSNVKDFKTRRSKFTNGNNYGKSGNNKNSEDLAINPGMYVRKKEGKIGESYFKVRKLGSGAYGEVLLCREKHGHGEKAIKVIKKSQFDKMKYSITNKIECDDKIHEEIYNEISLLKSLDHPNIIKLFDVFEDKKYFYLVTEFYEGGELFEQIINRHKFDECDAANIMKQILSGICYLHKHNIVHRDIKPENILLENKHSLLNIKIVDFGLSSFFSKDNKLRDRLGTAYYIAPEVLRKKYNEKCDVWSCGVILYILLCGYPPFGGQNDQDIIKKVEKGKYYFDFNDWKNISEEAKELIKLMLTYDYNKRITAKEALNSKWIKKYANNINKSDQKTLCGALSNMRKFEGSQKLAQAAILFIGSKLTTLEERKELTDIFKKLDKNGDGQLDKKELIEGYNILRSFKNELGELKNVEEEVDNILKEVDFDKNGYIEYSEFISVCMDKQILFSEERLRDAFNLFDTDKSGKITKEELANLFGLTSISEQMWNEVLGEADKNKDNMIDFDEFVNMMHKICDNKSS
Protein kinase 7 (PK7), Plasmodium falciparum 3D7 (PF3D7_0213400), sequence (Q7YTF7 1-343): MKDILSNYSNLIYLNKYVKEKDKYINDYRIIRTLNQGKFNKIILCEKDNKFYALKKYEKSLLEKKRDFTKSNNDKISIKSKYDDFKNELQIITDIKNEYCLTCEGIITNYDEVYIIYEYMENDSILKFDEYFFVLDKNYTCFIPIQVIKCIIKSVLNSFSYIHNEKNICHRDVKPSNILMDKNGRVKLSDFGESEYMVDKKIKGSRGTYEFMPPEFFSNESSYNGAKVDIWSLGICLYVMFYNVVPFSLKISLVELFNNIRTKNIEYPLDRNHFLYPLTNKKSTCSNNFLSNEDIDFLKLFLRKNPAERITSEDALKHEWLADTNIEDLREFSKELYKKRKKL
L-lactate dehydrogenase (Plasmodium falciparum (isolate CDC / Honduras)), sequence (Q27743 whole entry, looked up): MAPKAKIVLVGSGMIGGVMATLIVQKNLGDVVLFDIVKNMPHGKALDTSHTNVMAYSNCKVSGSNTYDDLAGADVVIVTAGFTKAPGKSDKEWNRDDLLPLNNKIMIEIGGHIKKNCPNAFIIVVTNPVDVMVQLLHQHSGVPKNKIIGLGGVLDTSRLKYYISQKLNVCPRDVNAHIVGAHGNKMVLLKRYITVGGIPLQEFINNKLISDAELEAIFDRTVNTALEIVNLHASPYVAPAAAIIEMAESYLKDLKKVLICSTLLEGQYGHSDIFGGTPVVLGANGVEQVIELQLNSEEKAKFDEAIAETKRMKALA

The term inhibition denotes the drop in the measured response relative to a control, in per cent. For `CN1CCC(NCc2cccc(-c3ccc(S(=O)(=O)NCCc4ccccn4)cc3)c2)CC1`, the values for the growth inhibition in test [1] and in test [4] were 1% and 95% (active), respectively. For the same compound, the inhibition in test [2] is 10%; in test [3], -1%. Also, the result in test [5], in test [6], in test [7] and in test [8] was inactive.

`O=C(N[C@@H](CC1CCCCC1)C(=O)NCCN1CCCC1)c1ccc(O)c(-c2cccc(C(F)(F)F)c2)c1`: the growth inhibition in test [1] was 55% (active); in test [4], 99% (active). Further, the inhibition in test [2] is -11%; in test [3], -4%. For the same compound, the outcome in test [5], in test [6], in test [7] and in test [8] was inactive.

On to `Cc1ccc(Cn2c(N3CCC(C(=O)NCc4cccs4)CC3)nc3ccccc32)cc1`, for which the growth inhibition in test [1] is 71% (active); in test [4] it was 99% (active). Further, the inhibition in test [2] is -4%; in test [3] it was -1%. The outcome in test [5], in test [6], in test [7] and in test [8] was inactive.

As for `Oc1ccc(CCNc2nc(NCCOc3ccccc3-c3ccccc3)nc(N3CCNCC3)n2)cc1`, the growth inhibition is 17% in test [1] and 93% (active) in test [4]. The inhibition in test [2] was 22%; in test [3], -1%. The result in test [5], in test [6], in test [7] and in test [8] was inactive.

Turning to `CN(C)c1cccc2c1nc(-c1ccco1)n2CCNCc1ccccc1`, the results for the growth inhibition in test [1] and in test [4] were 97% (active) and 98% (active), respectively. Also, the figures for the inhibition in test [2] and in test [3] were -1% and 2%, respectively. Besides, the result in test [5], in test [6], in test [7] and in test [8] was inactive.

Turning to `Cc1sc(CNCCCNc2cc(=O)c3ccccc3[nH]2)c(C(F)(F)F)c1C`, the results for the growth inhibition in test [1] and in test [4] were 70% (active) and 99% (active), respectively. The inhibition was -12% in test [2] and 1% in test [3]. The outcome in test [5], in test [6], in test [7] and in test [8] was inactive.

As for `COc1ccc(NC(=O)N2CCCN(CCCCCNC(=O)/C=C/c3ccc(C(F)(F)F)cc3)CC2)cc1Cl`, the growth inhibition is -5% in test [1] and 93% (active) in test [4]. In addition, the inhibition in test [2] is 21%; in test [3] it was 4%. Besides, the outcome in test [5], in test [6], in test [7] and in test [8] was inactive.

Consider `Nc1ncc(-c2cc3ccccc3o2)c(N)n1`, for which the growth inhibition in test [1] is 2%; in test [4] it was 81% (active). Moreover, the inhibition in test [2] is -3%; in test [3], 0%. For the same compound, the outcome in test [5], in test [6], in test [7] and in test [8] was inactive.

Regarding `Cc1cccc2[nH]c(-c3cccc(-c4cccc(CNCC5CCCO5)c4)c3)nc12` (stereo not given), the values for the growth inhibition in test [1] and in test [4] were 99% (active) and 101% (active), respectively. Also, the inhibition in test [2] is 26%; in test [3], -3%. For the same compound, the result in test [5], in test [6], in test [7] and in test [8] was inactive.

As to `Cc1cccc2[nH]c(-c3cccc(-c4ccc(NC(=O)c5cnccc5C(F)(F)F)cc4)c3)nc12`, the growth inhibition was 37% in test [1] and 100% (active) in test [4]. The inhibition in test [2] is 60% (active); in test [3], -3%. The result in test [5], in test [6], in test [7] and in test [8] was inactive.

In the case of `CC(C)C[C@@H]1C(=O)N[C@H](C2Cc3ccccc3C2)C(=O)N1[C@@H](C(=O)O)c1ccc(F)cc1F`, the results for the growth inhibition in test [1] and in test [4] were -2% and 98% (active), respectively. Also, the inhibition in test [2] is 10%; in test [3], -1%. The result in test [5], in test [6], in test [7] and in test [8] was inactive.

Take `CCN(CC)CCNc1ccnc2[nH]c3ccc([N+](=O)[O-])cc3c12`: the growth inhibition is 76% (active) in test [1] and 100% (active) in test [4]. The inhibition is 6% in test [2] and -4% in test [3]. For the same compound, the result in test [5], in test [6], in test [7] and in test [8] was inactive.

Consider `CN1CCN(c2ccnc3ccc(NC(=O)Nc4ccc5ccccc5c4)cc23)CC1`, for which the growth inhibition was 99% (active) in test [1] and 101% (active) in test [4]. The inhibition in test [2] is 2%; in test [3], -1%. The outcome in test [5], in test [6], in test [7] and in test [8] was inactive.

On to `CCOC(=O)c1c(CN(CC)CC)n(-c2ccccc2)c2cc(Br)c(O)cc12`, for which the values for the growth inhibition in test [1] and in test [4] were 46% and 93% (active), respectively. Also, the inhibition in test [2] was 14%; in test [3], -5%. Besides, the result in test [5], in test [6], in test [7] and in test [8] was inactive.

With `Cc1ccc(CN2CCCN(Cc3ccc(C(=O)Nc4ccc(Cl)cc4)cc3)CC2)s1`, the growth inhibition in test [1] was 5%; in test [4], 85% (active). Further, the inhibition is 53% (active) in test [2] and 3% in test [3]. Further, the outcome in test [5], in test [6], in test [7] and in test [8] was inactive.

Turning to `O=C(NC1CCCCN(Cc2ccccc2O)C1)c1ccc(Cl)c(Cl)c1` (stereo not given), the growth inhibition in test [1] and in test [4] was 96% (active) throughout. Moreover, the values for the inhibition in test [2] and in test [3] were -7% and -1%, respectively. Further, the outcome in test [5], in test [6], in test [7] and in test [8] was inactive.

Regarding `Cn1cncc1-c1ccc2ncnc(Nc3ccc4c(cnn4Cc4ccccc4)c3)c2c1`, the values for the growth inhibition in test [1] and in test [4] were 99% (active) and 100% (active), respectively. Besides, the inhibition in test [2] was 1%; in test [3], -3%. Also, the outcome in test [5], in test [6], in test [7] and in test [8] was inactive.

Turning to `NC1CCCN(Cc2ccc(-c3cccc(-c4nc5ccccc5[nH]4)c3)cc2)C1` (stereo not given), the growth inhibition is 26% in test [1] and 95% (active) in test [4]. Further, the inhibition in test [2] was 26%; in test [3], 2%. The outcome in test [5], in test [6], in test [7] and in test [8] was inactive.

As for `CCNc1cc(C(=O)N[C@@H](Cc2ccccc2)[C@H](O)CNC(C)(C)Cc2cccc(OC)c2)cc(N2CCCC2=O)c1`, the growth inhibition in test [1] was 97% (active); in test [4], 99% (active). The inhibition in test [2] was 7%; in test [3] it was -8%. Besides, the result in test [5], in test [6], in test [7] and in test [8] was inactive.

`CN1CCN(CCCN(Cc2cccc(-c3ccc(CNCCc4ccccc4)cc3)c2)C(=O)c2cccs2)CC1`: the results for the growth inhibition in test [1] and in test [4] were 97% (active) and 101% (active), respectively. Moreover, the inhibition in test [2] was 86% (active); in test [3], 2%. The result in test [5], in test [6], in test [7] and in test [8] was inactive.
